Bioassay records as filed in PubChem.
aSyn 5UTR act: Activators via SNCA 5'UTR binding, MLPCN; activity score, % (tested at 7.5 µM), hits read low; AID 1814, 2009; 7.1% of 300,000 active; alpha-synuclein 5'UTR reporter, activators screen; in the data active = activity score below about -60%
* = called active by the depositor. Only a sample is shown.

SMILES	aSyn 5UTR act
Cc1ccsc1C(=O)NCCc1c[nH]c2ccccc12	-123*
Cc1ccc(Cn2cccc(-c3nc4ccccc4s3)c2=O)cc1	-194*
O=C(O)c1ccc(N/N=C/c2cccc(C(F)(F)F)c2)cc1	-99*
CCOC(=O)N1CCN(C(=O)c2cc(COc3ccc(OC)cc3Cl)on2)CC1	-62*
O=C(Nc1nc2ccc(F)cc2s1)C1=NN(c2ccccc2)C(=O)CC1	-97*
CC(=Nc1ccccc1)c1sc2ccccc2c1O	-383*
C/[N+]([O-])=C/c1c(OCc2ccccc2)ccc2ccccc12	-91*
CCCc1cc(C(=O)Nc2cccc([N+](=O)[O-])c2)cs1	-105*
COc1ccccc1-c1noc(-c2ccco2)n1	-129*
COc1cc(C)ccc1OCc1cc(C(=O)N(Cc2c(C)nn(C)c2C)C2CC2)no1	-81*
Nc1n[nH]c(N)c1N=Nc1ccc2c(c1)OCO2	-229*
C[n+]1c(/C=C/c2ccc(O)cc2)ccc2ccccc21	-172*
CN(C)c1ccc(/C=N\NC(=O)c2cccc3cc[nH]c23)cc1	-69*
O=C(NCCC1=CCCCC1)NC12CC3CC(CC(C3)C1)C2	-118*
O=c1ccc2ccc(OCc3ccccc3)cc2o1	-80*
O=C1/C(=C\Nc2ccc(OC(F)(F)F)cc2)CCN1c1ncccn1	-201*
O=C(c1ccccc1)c1ccc(Cn2cc(-c3ccccc3)nn2)cc1	-135*
CC(C)C/C=C1\CCc2c([nH]c3ccccc23)C1=O	-229*
COC(=O)/C=C/c1cnc2ccccc2c1	-92*
O=C(CCl)Nc1ccc(N2CCCCCC2)cc1	-72*
COCC(=O)Nc1c(C(=O)Nc2ccccc2OC)oc2ccccc12	-147*
Cc1cc(C(=O)CSc2nnnn2-c2ccccc2)c(C)n1CC1CCCO1 (centres undefined)	-105*
Cc1csc(NC(=O)c2cn3ccccc3n2)n1	82
O=C(NCC1CC1(Cl)Cl)Nc1ccc(Cl)c(Cl)c1 (centres undefined)	-156*
O=C(NCC1CCCO1)C(=O)N/N=C/c1ccc(OCc2ccccc2Cl)cc1 (centres undefined)	-106*
SMILES	aSyn 5UTR act
Cc1ccc(C(=O)NCCc2c[nH]c3ccccc23)s1	-178*
COc1ccc(-c2cc3ncc(-c4ccccc4)c(N)n3n2)cc1	-96*
O=C(/C=C/c1ccccc1)c1c[nH]c2ccccc12	-98*
S=C(N/N=C/c1ccc2ncccc2c1)Nc1cccnc1	59
CCCCN(CC)S(=O)(=O)c1ccc(C(=O)Nc2nnc(-c3ccccc3Cl)o2)cc1	76
CC(=O)c1ccc(OCc2cc(C(=O)N(C)Cc3ccccn3)no2)cc1	-65*
Nc1cc(N)nc(SCC(=O)Nc2ccc(Br)cc2Cl)n1	-79*
CC(=O)CSc1ncnc2c1cnn2-c1ccccc1	-157*
Cc1csc(NC(=O)c2cc(C)oc2C)n1	-128*
Cc1ccc(COc2ccc(Br)cc2/C=N/O)cc1	-156*
O=C(/C(C=Nc1cccc(C(F)(F)F)c1)=C(/O)c1ccco1)C(F)(F)F	-194*
Cc1occc1C(=O)Nc1cccc(C(=O)O)c1	-85*
O=C(CCl)Nc1ccc(N=Nc2ccccc2)cc1	-63*
Cc1ccc(S(=O)(=O)N2CCCCC2CCNC(=O)C(=O)Nc2ccccc2F)cc1 (centres undefined)	-148*
Cc1cccn2c(=O)c3cc(C(=O)NC4CCCC4)n(C)c3nc12	-93*
Cc1nnc(NC(=O)c2csc3c2CCC(C)C3)s1 (centres undefined)	-100*
Cc1ccc(-n2sc3ccccc3c2=O)cc1	-121*
CCc1ccc(NC(=O)c2cc(C(C)C)on2)cc1	-103*
O=C(NCc1ccccn1)c1ccc(-c2ccccc2)cc1	-107*
OCCN=c1cc(-c2ccccc2)oc2ccc(Cl)cc12	-199*
Cc1cc(C)c2c(N)c(C(=O)N/N=C/c3ccccc3)sc2n1	-108*
CSc1ccc(-c2nnn(Cc3ccc(Br)cc3)n2)cc1	-74*
Cc1nc(CSc2ccc(Br)cc2)cs1	-71*
Cc1cc(C)[n+]2n1C(=O)C(c1ccccc1)=C2[O-]	-93*
O=C(/C=C/c1ccco1)c1ccccc1O	-65*
SMILES	aSyn 5UTR act
CN1CCN(C(=O)CCCN2C(=O)/C(=C/c3cccc(Br)c3)SC2=S)CC1	-218*
O=C(COC(=O)c1ccccc1NCc1ccco1)Nc1ccc2c(c1)OCO2	-67*
Cc1ccc(CSc2nc3ccncc3[nH]2)cc1	73
CN1CCN(C2Cc3ccc(F)cc3Sc3cc(F)c(Cl)cc32)CC1 (centres undefined)	102
CCOC(=O)N1CCN(C(=O)c2cc(COc3cccc(C(F)(F)F)c3)on2)CC1	-92*
O=C(c1cc(-c2ccncc2)nc2c(Cl)cccc12)N1CCN(c2ccccc2F)CC1	99
O=C1C(C=NCCCN2CCCC2=O)=C(O)c2ccccc21	-113*
COc1cc(/C=N/NC(=O)c2ccoc2C)cc(OC)c1O	-90*
